The values that follow come from PubChem BioAssay (Tox21).

Assay [1] can be described thus: qHTS assay to identify small molecule antagonists of the sonic hedgehog signaling (Shh) pathway (AID 1259369; calls by dose curve; also: nearly all actives have a fitted effect of over 45% in size; also: potency is read from the fitted curve at half-maximal effect). In outline:
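For antagonist detection, the reporter line received test compounds together with conditioned medium, incubated 24hr at 37 C, 5% CO2, then luminescence was recorded following 30min room-temperature luciferase reagent incubation.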
(Quantitative high-throughput screening tests each substance at several concentrations.)

The target of assay [2] is Estrogen receptor beta (Homo sapiens) (UniProt Q92731). Description: qHTS assay to identify small molecule agonists of the estrogen receptor beta (ER-beta) signaling pathway (AID 1259377; active = well fitted activation curve with a large enough effect in the signal ratio in the repeat runs, not every such curve was filed as active; the % refers to the signal ratio). In outline:
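Ratiometric beta-lactamase FRET read-out came after 2 h substrate loading at room temperature. It followed 16 h compound treatment at 37C of GripTite HEK293T cells carrying a UAS-bla reporter, plated in 2% charcoal-stripped FBS medium.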

Assay [3] has the same target. Put plainly: qHTS assay to identify small molecule antagonists of the estrogen receptor beta (ER-beta) signaling pathway (AID 1259378; active = well fitted inhibition curve with a large enough effect in the signal ratio in the repeat runs, not every such curve was filed as active; the % refers to the signal ratio). In outline: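 ER-beta-UAS-bla HEK293T cells in 2% charcoal-stripped FBS medium treated with compound plus 1nM final 17-beta-estradiol for 16 hr at 37C. Beta-lactamase reporter read by FRET substrate fluorescence after 2 hours at room temperature.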

A short description of assay [4]: qHTS assay to identify small molecule agonists of the androgen receptor (AR) signaling pathway in the presence of an antagonist - cell viability counter screen (AID 1259379).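 Also: MDA-kb2 human breast cancer cells carrying an MMTV luciferase reporter; series mostly up to about 92 µM; nearly all actives have a fitted effect of over 25% in size.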 In outline:
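Seed MDA-kb2 at 3,000 cells/well; incubate 5 hr, 37C, 0% CO2. Add nilutamide to 3.0uM final, then pin compounds at 15 concentrations. Incubate 16 hr. Add CellTiter-Fluor at 15 hr, read fluorescence after 1 hr.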

Assay [5] in a line: qHTS assay to identify small molecule agonists of the estrogen receptor beta (ER-beta) signaling pathway - cell viability counter screen (AID 1259380). Also: nearly all actives have a fitted effect of over 30% in size. In outline:
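CellTiter-Glo read, 30 min RT, same wells as bla assay; cells ER-beta-UAS-bla HEK293T; 16 hr compound, 37C; medium 2% charcoal-stripped FBS.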

Assay [6] in a line: qHTS assay to identify small molecule antagonists of the estrogen receptor beta (ER-beta) signaling pathway - cell viability counter screen (AID 1259382). Also: series mostly up to about 92 µM; nearly all actives have a fitted effect of over 55% in size. In outline: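 In this multiplexed counter screen, cells were seeded at 2,000 per well in medium with 2% charcoal-stripped FBS and incubated 6 hr before compound and 1nM final E2 were added. Sixteen hours later, ATP-based luminescence reported viability.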

Assay [7] addresses Estrogen receptor (Homo sapiens) (UniProt P03372). Description: qHTS assay to identify small molecule agonists of the estrogen receptor alpha (ER-alpha) signaling pathway in the presence of an antagonist (AID 1259383; calls by dose curve; also: top concentration of the series differs between compounds; nearly all actives have a fitted effect of over 15% in size). In outline:
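Stably transfected VM7Luc4E2 reporter cells, kept 5 days in charcoal-stripped serum, received ICI-182,780 at 10.0nM final before compound addition. Following 22hr incubation at 37C and 5% CO2, luciferase signal was read by luminescence.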

A short description of assay [8]: qHTS assay to identify small molecule agonists or antagonists of the thyroid stimulating hormone receptor (TSHR) signaling pathway - wild type cell line counter screen (AID 1259384; calls by dose curve). In outline:
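Wild-type Hek293 cells, 800/well, 18 h at 37C, then compound with Ro20-1724 for 30 min RT. cAMP by HTRF (cAMP-d2/anti-cAMP cryptate), 1 h RT, fluorescence read. 15 concentrations, triplicates.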

In assay [9] the target is Thyrotropin receptor (Homo sapiens) (UniProt P16473). Put plainly: qHTS assay to identify small molecule antagonists of the thyroid stimulating hormone receptor (TSHR) signaling pathway (AID 1259385; calls by dose curve; also: nearly all actives have a fitted effect of over 20% in size). In outline: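 TSHR-HEK293 cells (800/well) plated 18 h, then compounds with Ro20-1724 and TSH at 1.5 ng/mL final, 30 min at room temperature. cAMP quantified by HTRF (cAMP-d2/anti-cAMP-cryptate, 1 h); 15 concentrations in triplicate.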

Assay [10] is described as follows: qHTS assay to identify small molecule agonists of the estrogen receptor alpha (ER-alpha) signaling pathway in the presence of an antagonist - cell viability counter screen (AID 1259386).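 Also: series mostly up to about 92 µM; cells exposed to compounds for 22 h at 37 °C before the viability read; nearly all actives have a fitted effect of over 30% in size.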 In outline: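 Viability counter screen using VM7Luc4E2 (full-length ER-alpha, four ERE-luciferase). The cells were treated with compounds alongside ICI-182,780 10.0nM for 22hr, and live-cell protease fluorescence was quantified with CellTiter-Fluor.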

The target of assay [11] is Progesterone receptor (Homo sapiens) (UniProt P06401). Put plainly: qHTS assay to identify small molecule agonists of the progesterone receptor (PR) signaling pathway (AID 1346784; calls by dose curve; also: nearly all actives have a fitted effect of over 30% in size; also: potency is read from the fitted curve at half-maximal effect). In outline:
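Agonist qHTS: compounds pinned onto 3,000 PR-UAS-bla HEK 293T cells per well in charcoal-stripped serum medium, 16hr at 37C, then beta-lactamase activity measured by LiveBLAzer FRET fluorescence after 2 hours at room temperature.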

For assay [12] the target is unchanged. Description: qHTS assay to identify small molecule antagonists of the progesterone receptor (PR) signaling pathway (AID 1346795; active = well fitted inhibition curve with a large enough effect in the signal ratio in the repeat runs, not every such curve was filed as active; the % refers to the signal ratio). In outline:
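Antagonist mode with agonist R5020 at 1 nM final and 16 hr incubation at 37C. Reporter was beta-lactamase driven by UAS in HEK293T (PR-UAS-bla), 2% charcoal-stripped serum; signal from LiveBLAzer FRET substrate, 2 hr at room temperature.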

Assay [13] is described as follows: qHTS assay to identify small molecule antagonists of the progesterone receptor (PR) signaling pathway - cell viability counter screen (AID 1346798). Also: series mostly up to about 92 µM; nearly all actives have a fitted effect of over 50% in size. In outline:
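Cytotoxicity read as CellTiter-Glo luminescence (30 min, room temperature) in the same wells as the beta-lactamase readout. HEK293T PR-UAS-bla cells in charcoal-stripped 2% FBS received compound and R5020, then 16 h at 37C, 5% CO2.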

Assay [14] is described as follows: qHTS assay to identify small molecule agonists of the progesterone receptor (PR) signaling pathway - cell viability counter screen (AID 1346799; calls by dose curve; also: nearly all actives have a fitted effect of over 45% in size). In outline:
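Cytotoxicity measured by CellTiter-Glo luminescence (30 min, RT) in the same wells as the PR beta-lactamase agonist read. Those HEK293T cells had 16 h compound treatment at 37 C in 2% charcoal-stripped FBS medium.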

Assay [15] in a line: qHTS assay to identify small molecule antagonists of the TGF-beta/Smad signaling pathway - cell viability counter screen (AID 1346824). Also: nearly all actives have a fitted effect of over 50% in size. In outline:
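SBE-bla HEK 293T cells, incubated overnight, then compound plus 0.25 ng/mL TGF-beta1 (stock added) for 5 hr at 37 C. Viability was read in the same wells by CellTiter-Glo luminescence after 30 min at room temperature.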

Assay [16] in a line: qHTS assay to identify small molecule agonists of the TGF-beta/Smad signaling pathway - cell viability counter screen (AID 1346829). Also: top concentration of the series differs between compounds; nearly all actives have a fitted effect of over 45% in size. In outline: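 SBE-bla HEK 293T cells plated overnight, compound exposure 5 hr at 37 C. Viability read in the same wells by CellTiter-Glo luminescence after 30 min at room temperature, following the beta-lactamase read.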
Assay [17] in a line: qHTS assay to identify small molecule agonists of the TGF-beta/Smad signaling pathway (AID 1346859; active = well fitted activation curve with a large enough effect in the signal ratio in the repeat runs, not every such curve was filed as active; the % refers to the signal ratio; also: series mostly up to about 77 µM). In outline:
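Fluorescence (ex 405 nm; em 460 and 530 nm) was read 2 h after LiveBLAzer FRET substrate at RT. The preceding compound treatment of overnight-plated SBE-bla HEK293T cells lasted 5 h at 37 C.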

Assay [18] concerns the target Androgen receptor (Homo sapiens) (UniProt P10275). Description: qHTS assay to identify small molecule agonists of the androgen receptor (AR) signaling pathway in the presence of an antagonist (AID 1259381; calls by dose curve; also: nearly all actives have a fitted effect of over 15% in size). In outline: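 Test compounds at 15 concentrations were incubated for 16hr with MDA-kb2 reporter cells in presence of 3.0uM nilutamide (final). Signal: ONE-Glo luciferase luminescence.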

The target of assay [19] is Thyrotropin-releasing hormone receptor (Homo sapiens) (UniProt P34981). Description: qHTS assay to identify small molecule antagonists of the thyrotropin-releasing hormone receptor (TRHR) signaling pathway (AID 1346877; active = well fitted inhibition curve with a large enough effect in the repeat runs, not every such curve was filed as active; also: series mostly up to about 51 µM). In outline:
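Following an 18 h incubation at 37 °C and a 2 h calcium dye load, TRHR-HEK293 cells were exposed to compound (5 min, room temperature) and challenged with TRH, 1 nM final.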

Assay [20] has the same target. Description: qHTS assay to identify small molecule agonists of the thyrotropin-releasing hormone receptor (TRHR) signaling pathway (AID 1346891; calls by dose curve; also: series mostly up to about 58 µM). In outline:
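Agonist-mode intracellular calcium readout: kinetic fluorescence over 3 min at 1 s intervals after compound addition to TRHR-HEK293 cells (18 h seeded, 2 h dye-loaded at 37 C). Fifteen concentrations, triplicates.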

Structures are written as SMILES. Inconclusive results are not listed. The source holds several records for some structures; these can differ, active in one and inactive in another. Activity calls are given as the source filed them. Unless noted, calls follow the shape of the dose curve; as a rule, active = well fitted curve in the direction sought with a large enough effect in the repeat runs; inconclusive = weak or mixed curves; inactive = no such curve, though single readings can be large; an effect the other way counts as inactive or inconclusive.

Chain of Androgen receptor (Homo sapiens) (P10275 whole entry, looked up): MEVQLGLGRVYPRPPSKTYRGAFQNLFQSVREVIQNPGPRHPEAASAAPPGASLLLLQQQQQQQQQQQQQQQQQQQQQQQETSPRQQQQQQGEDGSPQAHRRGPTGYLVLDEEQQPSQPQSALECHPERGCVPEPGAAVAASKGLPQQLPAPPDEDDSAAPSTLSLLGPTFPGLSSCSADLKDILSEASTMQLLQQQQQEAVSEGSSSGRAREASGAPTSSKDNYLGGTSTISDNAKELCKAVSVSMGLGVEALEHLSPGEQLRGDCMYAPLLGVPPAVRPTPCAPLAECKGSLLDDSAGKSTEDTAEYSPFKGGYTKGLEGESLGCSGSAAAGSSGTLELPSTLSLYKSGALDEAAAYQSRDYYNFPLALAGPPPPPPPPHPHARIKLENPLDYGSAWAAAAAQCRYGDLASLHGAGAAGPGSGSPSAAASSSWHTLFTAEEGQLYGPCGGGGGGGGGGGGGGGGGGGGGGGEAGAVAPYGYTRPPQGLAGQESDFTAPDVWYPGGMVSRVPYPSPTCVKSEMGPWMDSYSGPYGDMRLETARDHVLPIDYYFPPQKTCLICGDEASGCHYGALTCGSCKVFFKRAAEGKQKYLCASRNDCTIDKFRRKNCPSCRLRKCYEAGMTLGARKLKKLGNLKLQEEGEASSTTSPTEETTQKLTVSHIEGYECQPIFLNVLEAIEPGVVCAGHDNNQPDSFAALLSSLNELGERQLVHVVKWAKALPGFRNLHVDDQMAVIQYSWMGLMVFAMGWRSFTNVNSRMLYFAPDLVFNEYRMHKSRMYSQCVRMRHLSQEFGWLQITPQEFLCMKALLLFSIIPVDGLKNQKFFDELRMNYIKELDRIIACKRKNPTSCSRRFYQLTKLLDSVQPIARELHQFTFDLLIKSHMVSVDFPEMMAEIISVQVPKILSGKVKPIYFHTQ
Chain of Thyrotropin-releasing hormone receptor (Homo sapiens) (P34981 whole entry, looked up): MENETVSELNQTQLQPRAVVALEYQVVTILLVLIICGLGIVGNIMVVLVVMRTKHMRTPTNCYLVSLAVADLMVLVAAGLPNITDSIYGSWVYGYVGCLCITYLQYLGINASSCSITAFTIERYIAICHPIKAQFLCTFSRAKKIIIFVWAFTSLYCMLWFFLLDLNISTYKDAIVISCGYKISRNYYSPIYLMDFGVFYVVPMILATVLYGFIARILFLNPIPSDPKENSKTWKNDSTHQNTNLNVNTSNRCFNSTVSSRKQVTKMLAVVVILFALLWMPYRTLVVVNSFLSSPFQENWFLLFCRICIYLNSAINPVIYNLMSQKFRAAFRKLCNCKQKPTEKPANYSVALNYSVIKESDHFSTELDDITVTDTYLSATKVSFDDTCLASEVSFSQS
Chain of Thyrotropin receptor (Homo sapiens) (P16473 whole entry, looked up): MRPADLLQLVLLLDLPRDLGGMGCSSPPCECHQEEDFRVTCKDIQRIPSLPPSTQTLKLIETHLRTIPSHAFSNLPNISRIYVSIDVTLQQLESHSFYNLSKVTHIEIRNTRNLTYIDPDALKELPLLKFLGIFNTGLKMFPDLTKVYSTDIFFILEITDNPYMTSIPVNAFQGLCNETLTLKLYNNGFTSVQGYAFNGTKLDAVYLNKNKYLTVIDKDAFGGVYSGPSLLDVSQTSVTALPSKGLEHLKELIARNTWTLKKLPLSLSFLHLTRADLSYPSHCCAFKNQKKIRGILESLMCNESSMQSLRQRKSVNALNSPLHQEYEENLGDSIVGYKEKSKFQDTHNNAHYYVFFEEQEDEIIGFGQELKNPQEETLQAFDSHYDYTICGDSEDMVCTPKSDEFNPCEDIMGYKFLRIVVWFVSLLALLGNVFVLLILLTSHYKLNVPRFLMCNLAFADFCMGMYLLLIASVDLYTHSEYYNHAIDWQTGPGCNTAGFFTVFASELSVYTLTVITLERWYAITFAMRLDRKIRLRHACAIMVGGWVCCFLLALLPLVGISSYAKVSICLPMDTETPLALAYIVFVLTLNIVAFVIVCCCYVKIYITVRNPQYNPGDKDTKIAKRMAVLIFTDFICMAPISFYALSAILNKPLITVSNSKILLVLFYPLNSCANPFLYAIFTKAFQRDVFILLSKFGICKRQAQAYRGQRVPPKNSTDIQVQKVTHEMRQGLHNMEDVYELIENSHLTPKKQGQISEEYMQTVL
Chain of Estrogen receptor beta (Homo sapiens) (Q92731 whole entry, looked up): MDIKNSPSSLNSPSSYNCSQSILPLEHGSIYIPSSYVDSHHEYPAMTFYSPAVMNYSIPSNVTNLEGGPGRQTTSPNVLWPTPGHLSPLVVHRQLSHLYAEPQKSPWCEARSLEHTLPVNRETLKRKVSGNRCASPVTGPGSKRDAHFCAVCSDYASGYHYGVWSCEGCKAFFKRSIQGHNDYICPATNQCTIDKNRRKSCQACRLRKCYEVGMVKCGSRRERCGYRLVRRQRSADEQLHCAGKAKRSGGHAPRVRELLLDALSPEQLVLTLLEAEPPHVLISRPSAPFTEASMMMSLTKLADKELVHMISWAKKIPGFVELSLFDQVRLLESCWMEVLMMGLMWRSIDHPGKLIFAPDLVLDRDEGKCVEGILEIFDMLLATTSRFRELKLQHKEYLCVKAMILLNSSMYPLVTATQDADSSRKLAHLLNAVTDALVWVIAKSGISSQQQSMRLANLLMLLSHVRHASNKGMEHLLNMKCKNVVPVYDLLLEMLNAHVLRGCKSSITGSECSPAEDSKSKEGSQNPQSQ
Chain of Progesterone receptor (Homo sapiens) (P06401 whole entry, looked up): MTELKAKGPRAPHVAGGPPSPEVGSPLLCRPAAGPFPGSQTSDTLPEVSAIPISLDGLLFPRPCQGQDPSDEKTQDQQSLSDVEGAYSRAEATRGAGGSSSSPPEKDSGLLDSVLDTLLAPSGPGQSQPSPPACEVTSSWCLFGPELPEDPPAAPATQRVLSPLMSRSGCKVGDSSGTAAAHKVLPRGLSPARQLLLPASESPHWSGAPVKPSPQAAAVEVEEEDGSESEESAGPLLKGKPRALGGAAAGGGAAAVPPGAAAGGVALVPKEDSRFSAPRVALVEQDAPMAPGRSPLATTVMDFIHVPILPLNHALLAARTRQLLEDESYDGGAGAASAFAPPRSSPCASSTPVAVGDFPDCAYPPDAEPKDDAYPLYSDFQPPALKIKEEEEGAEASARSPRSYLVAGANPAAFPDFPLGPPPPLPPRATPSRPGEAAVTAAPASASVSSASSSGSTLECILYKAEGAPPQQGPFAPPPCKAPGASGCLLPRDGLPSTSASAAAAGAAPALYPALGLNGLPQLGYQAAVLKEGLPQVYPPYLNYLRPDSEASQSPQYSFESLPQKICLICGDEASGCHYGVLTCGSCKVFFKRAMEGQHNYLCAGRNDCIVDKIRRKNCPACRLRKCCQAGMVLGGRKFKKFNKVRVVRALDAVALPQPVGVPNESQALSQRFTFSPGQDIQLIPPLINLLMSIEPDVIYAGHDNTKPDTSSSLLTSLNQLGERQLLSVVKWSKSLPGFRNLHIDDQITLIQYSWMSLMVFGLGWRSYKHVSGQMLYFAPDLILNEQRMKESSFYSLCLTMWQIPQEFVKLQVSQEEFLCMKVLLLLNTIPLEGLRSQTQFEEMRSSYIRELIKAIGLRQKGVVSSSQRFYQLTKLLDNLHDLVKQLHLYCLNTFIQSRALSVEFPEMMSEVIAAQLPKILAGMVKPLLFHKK
Chain of Estrogen receptor (Homo sapiens) (P03372 whole entry, looked up): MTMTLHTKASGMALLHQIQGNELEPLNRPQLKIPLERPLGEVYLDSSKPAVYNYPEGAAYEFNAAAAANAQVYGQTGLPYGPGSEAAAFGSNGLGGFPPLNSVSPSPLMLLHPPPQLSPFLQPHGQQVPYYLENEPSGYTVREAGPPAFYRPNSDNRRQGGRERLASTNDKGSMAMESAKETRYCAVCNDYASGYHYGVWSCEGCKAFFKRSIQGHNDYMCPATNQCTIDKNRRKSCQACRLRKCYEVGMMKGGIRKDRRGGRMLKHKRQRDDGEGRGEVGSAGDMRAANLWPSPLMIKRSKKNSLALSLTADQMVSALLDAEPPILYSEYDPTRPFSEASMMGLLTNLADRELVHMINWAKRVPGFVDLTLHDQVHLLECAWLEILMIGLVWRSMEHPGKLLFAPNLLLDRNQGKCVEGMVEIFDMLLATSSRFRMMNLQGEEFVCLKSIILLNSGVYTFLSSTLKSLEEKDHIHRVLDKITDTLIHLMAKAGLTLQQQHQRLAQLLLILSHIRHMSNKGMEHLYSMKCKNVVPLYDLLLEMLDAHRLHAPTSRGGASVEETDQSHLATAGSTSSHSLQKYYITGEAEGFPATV

For the molecule `Nc1ncnc2nc[nH]c12`, the Potency entry in assay [1], in assay [2], in assay [3], in assay [4], in assay [5] and in [6] was “inactive” each time. The Potency result in assay [7], in assay [9], in assay [10], in assay [11], in assay [12] and in [13] was “inactive” each time. Besides, the Potency entry in [14], in assay [15] and in assay [16] was “inactive” throughout. For the same molecule, the molecule was classed as inactive in [8] and in assay [17].
Consider `Cc1cccc([N+](=O)[O-])c1C`, for which the Potency entry in [1], in assay [2], in assay [3], in assay [4], in assay [5] and in [6] was “inactive” in each case. Also, the Potency entry in assay [7], in assay [10], in [11], in [12], in assay [13] and in assay [14] was “inactive” in each case. Moreover, the Potency result in [15], in assay [16], in assay [19] and in assay [20] was “inactive” throughout. Moreover, the result in assay [18] and in [17] was inactive.
As to `Cc1[nH]c(=O)c(C#N)cc1-c1ccncc1`, the Potency result in assay [1], in [2], in [3], in [4], in assay [5] and in assay [6] was “inactive” in each case. Further, the Potency entry in assay [7], in [9], in [10], in assay [13], in assay [15] and in [16] was “inactive” throughout. The Potency result in assay [19] and in assay [20] was “inactive” throughout. Besides, the molecule was classed as inactive in assay [8] and in assay [17].
As to `CCCCNS(=O)(=O)c1ccccc1`, the Potency result in assay [1], in assay [2], in assay [3], in [4], in assay [5] and in assay [6] was “inactive” in each case. The Potency entry in assay [7], in assay [9], in [10], in assay [11], in assay [12] and in assay [13] was “inactive” each time. Further, the Potency result in assay [15], in assay [16], in assay [19] and in assay [20] was “inactive” each time. For the same molecule, the molecule was called inactive in [8] and in assay [17].
Turning to `Cc1ccc2c(n1)Oc1ccc(C(C)C(=O)OCC(=O)N(C)C)cc1C2` (stereo unspecified), the Potency entry in assay [1], in [2], in assay [3], in assay [4], in [5] and in assay [6] was “inactive” in each case. For the same molecule, the Potency entry in assay [7], in [9], in assay [10], in assay [11], in assay [12] and in [13] was “inactive” in each case. In addition, the Potency result in assay [14], in assay [15], in [16], in assay [19] and in assay [20] was “inactive” each time. The result in assay [18], in assay [8] and in assay [17] was inactive.
As to `C[C@]12CC[C@H]3[C@@H](CCC4=CC(=O)CC[C@@]43C)[C@@H]1CC[C@@H]2C(=O)CO`, the Potency in assay [1] is 15.4 µM (active) and inactive; in assay [11] it was 237 nM (active). The Potency result in assay [2], in [3], in assay [4], in assay [6], in [7] and in assay [10] was “inactive” throughout. Also, the Potency result in [12], in assay [13], in assay [15], in [16], in [19] and in assay [20] was “inactive” in each case. Also, the call in [17] was inactive.
Turning to `O=Cc1ccccc1O`, the Potency entry in assay [1], in assay [4], in assay [5], in [6], in [7] and in assay [9] was “inactive” throughout. Also, the Potency entry in [10], in [11], in assay [12], in assay [13], in assay [14] and in assay [15] was “inactive” in each case. In addition, the Potency entry in [16], in assay [19] and in assay [20] was “inactive” throughout. For the same molecule, the molecule was called inactive in assay [8] and in assay [17].
